In article PMC7862700, “An all-to-all approach to the identification of sequence-specific readers for epigenetic DNA modifications on cytosine”:

Tests used:
Assay in all cases: DAPPL (digital affinity profiling via proximity ligation, sequencing); 10 mM Tris-HCl pH 7.5, 50 mM NaCl, 1 mM DTT, 4% glycerol, room temperature, 30 min; GST-TFs on glutathione beads, 16-mer random dsDNA library, 0.1% formaldehyde crosslink after washing; high values mean tight binding
Settings in all cases: protein: recombinant; tags: N-terminal GST; dsDNA, one strand shown
ETV3 = molecular target: T1, ETV3 (Homo sapiens, UniProt P41162-2 1-143)
T1 sequence: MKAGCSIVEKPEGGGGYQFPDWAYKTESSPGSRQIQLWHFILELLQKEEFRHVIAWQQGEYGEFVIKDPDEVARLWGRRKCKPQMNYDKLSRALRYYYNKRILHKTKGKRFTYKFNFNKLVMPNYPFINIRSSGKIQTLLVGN
How it was run: (§1)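 After expression in yeast as GST fusions, human transcription factors were bound to glutathione beads, DNA-barcoded and mixed with a tag-only sample. The pools were incubated with 200 nmole of a 16-mer random double-stranded DNA library in Tris/NaCl/DTT/glycerol buffer (30 min, room temperature), washed and crosslinked with 0.1% formaldehyde. Proximity ligation with BsaI/T4 ligase ran for 1 h at 37 °C, before PCR amplification and sequencing on an Illumina NextSeq500. Binding signal is a hexamer's read frequency for a factor divided by its frequency for the tag-only sample.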

ELK1 = molecular target: T2, ELK1 (Homo sapiens, UniProt P19419 1-428)
T2 sequence: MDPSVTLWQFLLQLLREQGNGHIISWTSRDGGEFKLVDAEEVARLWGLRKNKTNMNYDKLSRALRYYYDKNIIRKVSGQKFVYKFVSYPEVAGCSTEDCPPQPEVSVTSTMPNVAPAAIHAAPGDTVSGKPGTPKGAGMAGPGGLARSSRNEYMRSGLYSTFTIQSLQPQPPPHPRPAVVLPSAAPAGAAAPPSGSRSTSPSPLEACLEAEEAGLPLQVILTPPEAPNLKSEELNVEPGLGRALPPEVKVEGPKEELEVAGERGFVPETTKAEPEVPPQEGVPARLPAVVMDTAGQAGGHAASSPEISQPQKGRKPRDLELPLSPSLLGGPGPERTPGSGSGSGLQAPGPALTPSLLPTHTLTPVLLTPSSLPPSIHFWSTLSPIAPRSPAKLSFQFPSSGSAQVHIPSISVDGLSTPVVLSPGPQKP
How it was run: as §1

ELF1 = ELF1 (Homo sapiens, UniProt P32519 1-619)
Sequence of ELF1 (P32519 whole entry): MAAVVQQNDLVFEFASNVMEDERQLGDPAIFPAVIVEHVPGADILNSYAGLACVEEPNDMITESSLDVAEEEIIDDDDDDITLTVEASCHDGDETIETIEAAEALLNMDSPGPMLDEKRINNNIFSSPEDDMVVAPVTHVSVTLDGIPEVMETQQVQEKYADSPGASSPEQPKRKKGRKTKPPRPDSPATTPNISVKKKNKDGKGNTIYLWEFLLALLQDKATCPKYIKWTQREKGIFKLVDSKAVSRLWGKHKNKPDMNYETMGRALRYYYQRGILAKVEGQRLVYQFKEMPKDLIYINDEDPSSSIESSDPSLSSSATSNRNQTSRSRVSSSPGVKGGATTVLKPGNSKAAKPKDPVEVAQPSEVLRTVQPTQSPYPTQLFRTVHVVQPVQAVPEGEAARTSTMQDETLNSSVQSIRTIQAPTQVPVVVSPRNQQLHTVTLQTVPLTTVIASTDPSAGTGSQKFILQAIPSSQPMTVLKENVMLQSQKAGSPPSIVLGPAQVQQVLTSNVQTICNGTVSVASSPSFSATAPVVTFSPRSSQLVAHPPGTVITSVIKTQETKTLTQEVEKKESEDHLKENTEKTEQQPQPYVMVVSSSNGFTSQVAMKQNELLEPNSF
How it was run: as §1

EHF = molecular target: T3, EHF (Homo sapiens, UniProt Q9NZC4 1-300)
T3 sequence: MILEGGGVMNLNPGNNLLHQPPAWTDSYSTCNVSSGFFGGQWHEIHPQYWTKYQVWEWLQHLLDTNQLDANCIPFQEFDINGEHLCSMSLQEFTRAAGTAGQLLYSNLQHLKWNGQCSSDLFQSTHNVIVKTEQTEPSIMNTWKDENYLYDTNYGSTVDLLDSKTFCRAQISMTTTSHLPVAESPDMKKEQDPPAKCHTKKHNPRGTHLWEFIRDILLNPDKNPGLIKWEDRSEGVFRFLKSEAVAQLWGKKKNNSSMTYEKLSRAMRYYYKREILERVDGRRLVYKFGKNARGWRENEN
How it was run: as §1

SPIC = molecular target: T4, SPIC (Homo sapiens, UniProt Q8N5J4 1-248)
T4 sequence: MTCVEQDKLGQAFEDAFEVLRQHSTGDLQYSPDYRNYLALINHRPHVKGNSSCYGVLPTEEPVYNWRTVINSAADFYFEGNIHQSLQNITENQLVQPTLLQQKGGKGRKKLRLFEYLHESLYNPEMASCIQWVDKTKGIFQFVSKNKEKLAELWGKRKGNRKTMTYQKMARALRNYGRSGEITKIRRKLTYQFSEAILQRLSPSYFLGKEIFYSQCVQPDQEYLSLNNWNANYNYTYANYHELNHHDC
How it was run: as §1

ELK4 = molecular target: T5, ELK4 (Homo sapiens, UniProt P28324-2 1-405)
T5 sequence: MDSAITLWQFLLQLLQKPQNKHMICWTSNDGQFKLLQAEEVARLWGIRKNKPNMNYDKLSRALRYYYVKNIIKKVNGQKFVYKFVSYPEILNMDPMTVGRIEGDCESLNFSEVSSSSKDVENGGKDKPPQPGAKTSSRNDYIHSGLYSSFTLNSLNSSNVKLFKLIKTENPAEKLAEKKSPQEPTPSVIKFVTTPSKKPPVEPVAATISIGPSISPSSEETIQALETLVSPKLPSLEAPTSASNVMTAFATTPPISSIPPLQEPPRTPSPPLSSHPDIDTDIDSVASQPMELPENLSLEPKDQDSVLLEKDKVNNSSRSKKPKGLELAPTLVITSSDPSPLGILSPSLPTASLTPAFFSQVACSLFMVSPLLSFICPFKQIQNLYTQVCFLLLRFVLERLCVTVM
How it was run: as §1

ETV2 = molecular target: T6, ETV2 (Homo sapiens, UniProt O00321 1-342)
T6 sequence: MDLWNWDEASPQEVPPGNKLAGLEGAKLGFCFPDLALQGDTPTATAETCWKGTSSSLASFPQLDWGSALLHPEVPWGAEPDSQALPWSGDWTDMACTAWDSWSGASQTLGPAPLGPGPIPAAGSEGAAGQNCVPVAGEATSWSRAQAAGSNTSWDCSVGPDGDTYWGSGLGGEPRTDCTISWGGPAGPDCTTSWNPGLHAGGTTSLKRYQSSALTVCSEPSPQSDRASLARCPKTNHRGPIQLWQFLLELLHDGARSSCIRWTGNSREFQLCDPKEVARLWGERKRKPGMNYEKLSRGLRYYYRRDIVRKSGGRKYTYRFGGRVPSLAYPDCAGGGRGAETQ
How it was run: as §1

ELF3 = molecular target: T7, ELF3 (Homo sapiens, UniProt P78545 1-371)
T7 sequence: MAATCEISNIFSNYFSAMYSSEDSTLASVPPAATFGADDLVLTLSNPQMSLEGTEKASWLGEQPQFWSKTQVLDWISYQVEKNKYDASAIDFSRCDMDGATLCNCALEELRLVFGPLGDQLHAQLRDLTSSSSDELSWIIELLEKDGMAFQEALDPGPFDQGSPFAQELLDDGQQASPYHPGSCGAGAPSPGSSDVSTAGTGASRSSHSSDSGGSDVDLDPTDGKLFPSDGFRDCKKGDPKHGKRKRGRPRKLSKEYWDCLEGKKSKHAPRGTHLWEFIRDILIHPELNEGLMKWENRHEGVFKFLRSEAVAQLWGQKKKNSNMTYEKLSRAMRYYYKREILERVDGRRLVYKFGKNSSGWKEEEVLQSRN
How it was run: as §1

ETV1 = ETV1 (Homo sapiens, UniProt P50549 1-477)
Sequence of ETV1 (P50549 whole entry): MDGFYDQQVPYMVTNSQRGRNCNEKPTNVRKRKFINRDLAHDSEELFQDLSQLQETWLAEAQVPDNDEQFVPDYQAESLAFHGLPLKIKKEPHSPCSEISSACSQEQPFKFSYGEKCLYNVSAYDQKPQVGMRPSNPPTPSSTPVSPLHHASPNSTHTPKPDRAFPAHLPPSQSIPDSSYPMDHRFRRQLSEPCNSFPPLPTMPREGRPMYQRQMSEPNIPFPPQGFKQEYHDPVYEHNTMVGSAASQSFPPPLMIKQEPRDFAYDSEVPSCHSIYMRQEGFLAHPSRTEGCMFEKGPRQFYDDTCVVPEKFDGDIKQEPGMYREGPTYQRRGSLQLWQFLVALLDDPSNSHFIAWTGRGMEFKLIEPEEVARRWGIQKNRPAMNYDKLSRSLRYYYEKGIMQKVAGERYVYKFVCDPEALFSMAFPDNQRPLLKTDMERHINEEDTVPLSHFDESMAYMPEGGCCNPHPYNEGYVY
How it was run: as §1

ERF = molecular target: T8, ERF (Homo sapiens, UniProt P50548 1-548)
T8 sequence: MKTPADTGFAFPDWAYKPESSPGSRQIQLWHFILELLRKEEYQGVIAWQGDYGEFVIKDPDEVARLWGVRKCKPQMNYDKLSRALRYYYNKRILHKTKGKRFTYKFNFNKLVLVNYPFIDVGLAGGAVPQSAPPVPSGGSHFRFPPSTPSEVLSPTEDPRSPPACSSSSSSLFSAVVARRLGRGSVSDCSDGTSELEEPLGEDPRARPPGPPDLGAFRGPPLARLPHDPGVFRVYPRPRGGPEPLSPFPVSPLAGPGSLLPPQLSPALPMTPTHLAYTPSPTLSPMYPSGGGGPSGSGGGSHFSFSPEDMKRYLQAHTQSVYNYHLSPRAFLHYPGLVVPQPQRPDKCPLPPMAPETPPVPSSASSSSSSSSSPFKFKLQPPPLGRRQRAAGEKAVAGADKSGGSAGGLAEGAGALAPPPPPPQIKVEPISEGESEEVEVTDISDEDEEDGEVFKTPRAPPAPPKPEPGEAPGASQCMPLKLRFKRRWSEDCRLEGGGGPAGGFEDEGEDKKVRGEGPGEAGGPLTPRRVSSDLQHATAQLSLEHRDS
How it was run: as §1

SPDEF = molecular target: T9, SPDEF (Homo sapiens, UniProt O95238 1-335)
T9 sequence: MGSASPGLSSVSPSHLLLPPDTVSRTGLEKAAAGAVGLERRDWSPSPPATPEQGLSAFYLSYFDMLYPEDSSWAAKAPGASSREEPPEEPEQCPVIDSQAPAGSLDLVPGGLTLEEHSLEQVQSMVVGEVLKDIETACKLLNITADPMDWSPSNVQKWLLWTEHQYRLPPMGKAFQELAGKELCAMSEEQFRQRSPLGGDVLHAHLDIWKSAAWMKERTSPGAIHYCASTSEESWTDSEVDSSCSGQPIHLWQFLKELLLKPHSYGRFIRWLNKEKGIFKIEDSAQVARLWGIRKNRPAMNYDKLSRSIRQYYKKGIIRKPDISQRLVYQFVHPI
How it was run: as §1

ELF5 = molecular target: T10, ELF5 (Homo sapiens, UniProt Q9UKW6-2 1-255)
T10 sequence: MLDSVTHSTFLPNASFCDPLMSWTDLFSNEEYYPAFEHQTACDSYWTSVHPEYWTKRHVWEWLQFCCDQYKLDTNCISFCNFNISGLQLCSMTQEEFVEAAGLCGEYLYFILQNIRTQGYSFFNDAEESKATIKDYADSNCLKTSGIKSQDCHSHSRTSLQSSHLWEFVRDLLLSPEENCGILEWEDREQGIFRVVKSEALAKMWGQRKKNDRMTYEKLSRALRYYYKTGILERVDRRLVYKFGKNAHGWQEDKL
How it was run: as §1

Sequence	binding signal (ETV3)	binding signal (ELK1)	binding signal (ELF1)	binding signal (EHF)	binding signal (SPIC)	binding signal (ELK4)	binding signal (ETV2)	binding signal (ELF3)	binding signal (ETV1)	binding signal (ERF)	binding signal (SPDEF)	binding signal (ELF5)
TTCGGG	1.03 fold enrichment (6-mer frequency, TF over GST control)	–	–	–	–	–	–	–	–	–	–	–
ATCACG	–	1.04 fold enrichment (6-mer frequency, TF over GST control)	1.03 fold enrichment (6-mer frequency, TF over GST control)	1.08 fold enrichment (6-mer frequency, TF over GST control)	1.04 fold enrichment (6-mer frequency, TF over GST control)	1 fold enrichment (6-mer frequency, TF over GST control)	1.07 fold enrichment (6-mer frequency, TF over GST control)	1.01 fold enrichment (6-mer frequency, TF over GST control)	1.02 fold enrichment (6-mer frequency, TF over GST control)	1.07 fold enrichment (6-mer frequency, TF over GST control)	1.07 fold enrichment (6-mer frequency, TF over GST control)	1.02 fold enrichment (6-mer frequency, TF over GST control)
